# Measurements from PubChem BioAssay (NCI).
# About 79,000 compounds went through this panel and 15% of them were active in at least one assay; those are over-represented in the sample as a whole. Values without a mark were called inactive. Calls of active or inactive are those of the source. No stated cut-off is given here; in the data, active means growth inhibition above about 70%; inactive means the rest.
# Experiments:
# [1] = NCI Yeast Anticancer Drug Screen. Data for the wt1 strain (AID 149);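 further: 0% = growth of vehicle-treated wt1 cultures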; conditions: S. cerevisiae wt1 strain (SPY 50644) growth inhibition, hits give high values
# Method in brief: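 Growth inhibition read against vehicle controls after compound exposure of the wt1 yeast strain.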
# [2] = NCI Yeast Anticancer Drug Screen. Data for the rad50EPP+ strain (AID 151);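 further: 0% = growth of vehicle-treated control cultures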; conditions: S. cerevisiae rad50 mutant strain, hits give high values
# Method in brief: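 In this screen, rad50EPP+ yeast were exposed to compounds. Growth inhibition was scored against vehicle-treated controls.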
# [3] = NCI Yeast Anticancer Drug Screen. Data for the mgt1 strain (AID 153); conditions: S. cerevisiae mgt1 mutant growth inhibition, hits give high values
# Method in brief: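 mgt1 strain exposed; growth vs vehicle control recorded as inhibition.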
# [4] = NCI Yeast Anticancer Drug Screen. Data for the rad50 strain (AID 155);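 further: 0% = growth of vehicle-only cultures of the same strain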; conditions: S. cerevisiae rad50 strain growth inhibition, hits give high values
# Method in brief: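 Readout: growth inhibition relative to vehicle-treated cultures. Compound exposure was carried out in a genetically defined yeast strain deficient in DNA damage repair.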
# [5] = NCI Yeast Anticancer Drug Screen. Data for the mec2-1 strain (AID 157); conditions: S. cerevisiae mec2-1 strain, hits give high values
# Method in brief: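 Vehicle-treated cultures served as reference for growth inhibition of compound-exposed mec2-1 yeast.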
# [6] = NCI Yeast Anticancer Drug Screen. Data for the rad14 strain (AID 159);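 further: 0% = growth of vehicle-treated control cultures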; conditions: S. cerevisiae rad14 strain growth inhibition, hits give high values
# Method in brief: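 Growth inhibition vs vehicle controls; genetically altered yeast strain (DNA damage repair defect) treated with test compounds.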
# [7] = NCI Yeast Anticancer Drug Screen. Data for the sgs1 mgt1 strain (AID 161);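 further: 0% = growth of cultures given vehicle only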; conditions: S. cerevisiae sgs1 mgt1 strain, hits give high values
# Method in brief: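 Inhibition of yeast growth, normalised to vehicle-treated controls, is reported for a strain bearing genetic alterations in DNA damage repair.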
# [8] = NCI Yeast Anticancer Drug Screen. Data for the CLN2oe strain (AID 163);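 further: 0% = growth of vehicle-only control cultures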; conditions: S. cerevisiae CLN2oe strain, hits give high values
# Method in brief: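 Inhibition relative to vehicle-treated yeast is reported. Cells: strain with genetic alteration in cell-cycle control, grown with compound.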
# [9] = NCI Yeast Anticancer Drug Screen. Data for the cln2 rad14 strain (AID 165);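 further: 0% = growth equal to vehicle treated cultures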; conditions: S. cerevisiae cln2 rad14 strain, hits give high values
# Method in brief: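 Each compound was tested on cln2 rad14 yeast. Inhibition of growth was calculated against vehicle-exposed controls.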
# [10] = NCI Yeast Anticancer Drug Screen. Data for the bub3 strain (AID 167); conditions: S. cerevisiae bub3 mutant strain, hits give high values
# Method in brief: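 Readout: yeast growth inhibition, expressed relative to vehicle-only wells. The test organism is a mutant strain from a panel with lesions in DNA repair or checkpoint genes.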
# [11] = NCI Yeast Anticancer Drug Screen. Data for the wt2 strain (AID 169);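 further: 0% = growth of vehicle-treated yeast cultures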; conditions: S. cerevisiae wt2 strain growth inhibition, hits give high values
# Method in brief: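 Inhibition of yeast growth was determined after compound treatment, normalised to controls receiving only vehicle.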
# [12] = NCI Yeast Anticancer Drug Screen. Data for the mlh1 strain (AID 171);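 further: 0% = growth of vehicle-treated control cultures of the same strain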; conditions: S. cerevisiae mlh1 strain growth inhibition, hits give high values
# Method in brief: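 Vehicle-normalised growth inhibition of a repair- or checkpoint-altered yeast strain following compound treatment.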
# [13] = NCI Yeast Anticancer Drug Screen. Data for the sgs1 strain (AID 173);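 further: 0% = growth of vehicle-only control cultures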; conditions: S. cerevisiae sgs1 mutant, hits give high values
# Method in brief: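 Screen format: yeast with repair or checkpoint alterations, compound exposure, growth read relative to vehicle.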
# [14] = NCI Yeast Anticancer Drug Screen. Data for the mlh1 rad18 strain (AID 175); conditions: S. cerevisiae mlh1 rad18 strain growth inhibition, hits give high values
# Method in brief: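 Vehicle-treated cultures served as the reference for growth inhibition in a yeast strain carrying DNA damage repair alterations exposed to each compound.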
# [15] = NCI Yeast Anticancer Drug Screen. Data for the rad18 strain (AID 177); conditions: S. cerevisiae rad18 mutant growth inhibition, hits give high values
# Method in brief: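 Test articles were incubated with altered yeast defective in DNA damage repair. Results are given as inhibition of growth versus vehicle.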
# [16] = NCI Yeast Anticancer Drug Screen. Data for the rad52 strain (AID 147);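 further: 0% = growth of vehicle-treated control cultures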; conditions: S. cerevisiae rad52 mutant growth inhibition, hits give high values
# Method in brief: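 Vehicle-treated cultures served as the reference for growth inhibition of compound-exposed yeast bearing a DNA repair mutation.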
# [17] = at 5.0 µM (retest, dose inferred, filed as 0.5)
# [18] = at 50.0 µM (retest, dose inferred, filed as 5.0)
smiles,measurement,setting,value
COc1cc(C2SCC(=O)N2c2nnc(C(F)(F)F)s2)cc(OC)c1OC (stereo not drawn),growth inhibition,[1]; at 1.2 µM,-84%
same,growth inhibition,[1]; at 3.7 µM,-3%
same,growth inhibition,[1]; at 11.0 µM,-3%
same,growth inhibition,[1]; at 33.0 µM,-1%
same,growth inhibition,[1]; at 100.0 µM,-3%
same,growth inhibition,[2]; at 1.2 µM,-4%
same,growth inhibition,[2]; at 3.7 µM,-2%
same,growth inhibition,[2]; at 11.0 µM,3%
same,growth inhibition,[2]; at 33.0 µM,-2%
same,growth inhibition,[2]; at 100.0 µM,0%
same,growth inhibition,[3]; at 1.2 µM,-1%
same,growth inhibition,[3]; at 3.7 µM,-2%
same,growth inhibition,[3]; at 11.0 µM,-5%
same,growth inhibition,[3]; at 33.0 µM,-1%
same,growth inhibition,[3]; at 100.0 µM,-4%
same,growth inhibition,[4]; at 1.2 µM,-1%
same,growth inhibition,[4]; at 3.7 µM,-2%
same,growth inhibition,[4]; [17],-5%
same,growth inhibition,[4]; at 11.0 µM,-2%
same,growth inhibition,[4]; at 33.0 µM,0%
same,growth inhibition,[4]; [18],-18%
same,growth inhibition,[4]; at 50.0 µM,18.1%
same,growth inhibition,[4]; at 100.0 µM,-5%
same,growth inhibition,[5]; at 1.2 µM,-4%
same,growth inhibition,[5]; at 3.7 µM,2%
same,growth inhibition,[5]; [17],0%
same,growth inhibition,[5]; at 11.0 µM,4%
same,growth inhibition,[5]; at 33.0 µM,1%
same,growth inhibition,[5]; [18],-4%
same,growth inhibition,[5]; at 50.0 µM,20.9%
same,growth inhibition,[5]; at 100.0 µM,-1%
same,growth inhibition,[6]; at 1.2 µM,-2%
same,growth inhibition,[6]; at 3.7 µM,-2%
same,growth inhibition,[6]; at 11.0 µM,-1%
same,growth inhibition,[6]; at 33.0 µM,-2%
same,growth inhibition,[6]; at 100.0 µM,-4%
same,growth inhibition,[7]; [17],-4%
same,growth inhibition,[7]; [18],2%
same,growth inhibition,[7]; at 50.0 µM,0.1%
same,growth inhibition,[8]; at 1.2 µM,-7%
same,growth inhibition,[8]; at 3.7 µM,1%
same,growth inhibition,[8]; at 11.0 µM,-2%
same,growth inhibition,[8]; at 33.0 µM,0%
same,growth inhibition,[8]; at 100.0 µM,-8%
same,growth inhibition,[9]; [17],-7%
same,growth inhibition,[9]; [18],-10%
same,growth inhibition,[9]; at 50.0 µM,-12.5%
same,growth inhibition,[10]; at 1.2 µM,6%
same,growth inhibition,[10]; at 3.7 µM,12%
same,growth inhibition,[10]; [17],31%
same,growth inhibition,[10]; at 11.0 µM,28%
same,growth inhibition,[10]; at 33.0 µM,41%
same,growth inhibition,[10]; [18],50%
same,growth inhibition,[10]; at 50.0 µM,43.1%
same,growth inhibition,[10]; at 100.0 µM,48%
same,growth inhibition,[11]; at 1.2 µM,-2%
same,growth inhibition,[11]; at 3.7 µM,-4%
same,growth inhibition,[11]; at 11.0 µM,-2%
same,growth inhibition,[11]; at 33.0 µM,-4%
same,growth inhibition,[11]; at 100.0 µM,-4%
same,growth inhibition,[12]; at 1.2 µM,-3%
same,growth inhibition,[12]; at 3.7 µM,-2%
same,growth inhibition,[12]; at 11.0 µM,0%
same,growth inhibition,[12]; at 33.0 µM,-1%
same,growth inhibition,[12]; at 100.0 µM,-2%
same,growth inhibition,[13]; at 1.2 µM,-3%
same,growth inhibition,[13]; at 3.7 µM,-2%
same,growth inhibition,[13]; at 11.0 µM,-3%
same,growth inhibition,[13]; at 33.0 µM,-1%
same,growth inhibition,[13]; at 100.0 µM,-1%
same,growth inhibition,[14]; [17],-4%
same,growth inhibition,[14]; [18],-9%
same,growth inhibition,[14]; at 50.0 µM,0.35%
same,growth inhibition,[15]; at 1.2 µM,-2%
same,growth inhibition,[15]; at 3.7 µM,-2%
same,growth inhibition,[15]; at 11.0 µM,-1%
same,growth inhibition,[15]; at 33.0 µM,-2%
same,growth inhibition,[15]; at 100.0 µM,-2%
CCCCCCCCCCC1CCC(=O)O1 (stereo not drawn),growth inhibition,[16]; at 1.2 µM,-2%
same,growth inhibition,[16]; at 3.7 µM,-2%
same,growth inhibition,[16]; at 11.0 µM,-1%
same,growth inhibition,[16]; at 33.0 µM,4%
same,growth inhibition,[16]; at 100.0 µM,99% (active)
same,growth inhibition,[2]; at 1.2 µM,-2%
same,growth inhibition,[2]; at 3.7 µM,3%
same,growth inhibition,[2]; at 11.0 µM,11%
same,growth inhibition,[2]; at 33.0 µM,22%
same,growth inhibition,[2]; at 100.0 µM,38%
same,growth inhibition,[3]; at 1.2 µM,-2%
same,growth inhibition,[3]; at 3.7 µM,-1%
same,growth inhibition,[3]; at 11.0 µM,0%
same,growth inhibition,[3]; at 33.0 µM,8%
same,growth inhibition,[3]; at 100.0 µM,100% (active)
same,growth inhibition,[4]; at 1.2 µM,-1%
same,growth inhibition,[4]; at 3.7 µM,-46%
same,growth inhibition,[4]; [17],-2%
same,growth inhibition,[4]; at 11.0 µM,16%
same,growth inhibition,[4]; at 33.0 µM,12%
same,growth inhibition,[4]; [18],50%
same,growth inhibition,[4]; at 50.0 µM,97.2% (active)
same,growth inhibition,[4]; at 100.0 µM,99% (active)
same,growth inhibition,[5]; at 1.2 µM,-1%
same,growth inhibition,[5]; at 3.7 µM,-2%
same,growth inhibition,[5]; [17],5%
same,growth inhibition,[5]; at 11.0 µM,0%
same,growth inhibition,[5]; at 33.0 µM,8%
same,growth inhibition,[5]; [18],27%
same,growth inhibition,[5]; at 50.0 µM,98.8% (active)
same,growth inhibition,[5]; at 100.0 µM,99% (active)
same,growth inhibition,[7]; [17],6%
same,growth inhibition,[7]; [18],13%
same,growth inhibition,[7]; at 50.0 µM,91.2% (active)
same,growth inhibition,[8]; at 1.2 µM,0%
same,growth inhibition,[8]; at 3.7 µM,1%
same,growth inhibition,[8]; at 11.0 µM,7%
same,growth inhibition,[8]; at 33.0 µM,5%
same,growth inhibition,[8]; at 100.0 µM,98% (active)
same,growth inhibition,[9]; [17],2%
same,growth inhibition,[9]; [18],15%
same,growth inhibition,[9]; at 50.0 µM,97.7% (active)
same,growth inhibition,[10]; at 1.2 µM,-3%
same,growth inhibition,[10]; at 3.7 µM,0%
same,growth inhibition,[10]; [17],3%
same,growth inhibition,[10]; at 11.0 µM,0%
same,growth inhibition,[10]; at 33.0 µM,0%
same,growth inhibition,[10]; [18],9%
same,growth inhibition,[10]; at 50.0 µM,91.3% (active)
same,growth inhibition,[10]; at 100.0 µM,99% (active)
same,growth inhibition,[11]; at 1.2 µM,-1%
same,growth inhibition,[11]; at 3.7 µM,8%
same,growth inhibition,[11]; at 11.0 µM,0%
same,growth inhibition,[11]; at 33.0 µM,4%
same,growth inhibition,[11]; at 100.0 µM,99% (active)
same,growth inhibition,[12]; at 1.2 µM,-2%
same,growth inhibition,[12]; at 3.7 µM,0%
same,growth inhibition,[12]; at 11.0 µM,0%
same,growth inhibition,[12]; at 33.0 µM,10%
same,growth inhibition,[12]; at 100.0 µM,99% (active)
